Measured values reported in PubChem BioAssay (Tox21).
Records with an inconclusive call do not appear. Active and inactive are the calls of the source. Unless noted, the call rests on the fitted dose curve; in most records, active means well fitted curve in the direction sought with a large enough effect in the repeat runs; inconclusive means weak or mixed curves; inactive means no such curve, though single readings can be large; an effect the other way counts as inactive or inconclusive.

Legend:
[1] = target: Thyrotropin receptor (Homo sapiens) (UniProt P16473); assay: qHTS assay to identify small molecule agonists of the thyroid stimulating hormone receptor (TSHR) signaling pathway (AID 1224843; calls by dose curve; further: nearly all actives have a fitted effect of over 45% in size)
Summary of the method: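 HEK293 cells stably bearing the thyrotropin receptor were plated at 800 cells/well and challenged with compound (30 min, RT). Accumulated cAMP was quantified via cAMP-d2 competing for cryptate-tagged antibody.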

[2] = qHTS assay to identify small molecule agonists of the hypoxia (HIF-1) signaling pathway - cell viability counter screen (AID 1224844; calls by dose curve; further: nearly all actives have a fitted effect of over 50% in size)
Summary of the method: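 HRE-bla ME-180 cells, 2,000/well in 0.5% dialyzed FBS medium, treated 17 h at 37C with compounds. Viability read in the same wells as the bla reporter, by CellTiter-Glo luminescence after 30 min at room temperature.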

[3] = qHTS assay to identify small molecule agonists of H2AX (AID 1224845; active means well fitted activation curve with a large enough effect in the signal ratio in the repeat runs, not every such curve was filed as active; the % refers to the signal ratio)
Summary of the method: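 Phospho-H2AX Ser139 measured by HTRF (ex 320 nm; em 665 and 620 nm) after 24 hr antibody incubation. Compounds, 15 concentrations, 0.76% DMSO, were applied to CHO-K1 cells for 3hr at 37C before lysis.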

[4] = qHTS assay to identify small molecule agonists of the hypoxia (HIF-1) signaling pathway (AID 1224846; active means well fitted activation curve with a large enough effect in the signal ratio in the repeat runs, not every such curve was filed as active; the % refers to the signal ratio)
Summary of the method: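 HRE-bla ME-180 beta-lactamase reporter cells in medium with 0.5% dialyzed FBS, pre-incubated 5 h then exposed to compounds 17 h at 37C, 5% CO2; reporter induction read with CCF4-AM FRET substrate.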

[5] = qHTS assay to identify small molecule agonists of H2AX - cell viability counter screen (AID 1224847; calls by dose curve; further: top concentration of the series differs between compounds; nearly all actives have a fitted effect of over 30% in size)
Summary of the method: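 Cytotoxicity counter screen in wild-type CHO-K1 cells: a 3 hr compound treatment at 37C across 15 concentrations, followed by CellTiter-Glo luminescence to gauge viable cells.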

[6] = qHTS RealTime-Glo MT Cell Viability Assay in HepG2 cells - 24 hour (AID 1224867); further: nearly all actives have a fitted effect of over 50% in size
Summary of the method: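 HepG2 cells were seeded at 600 cells/well together with NanoLuc luciferase and a cell-permeant prosubstrate, preincubated 5 h at 37 C/5% CO2, then pin-dosed with compounds in DMSO. Nonlytic luminescence from viable cells was read at each time point.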

[7] = qHTS RealTime-Glo MT Cell Viability Assay in HEK293 cells - 32 hour (AID 1224868); further: top concentration of the series differs between compounds; nearly all actives have a fitted effect of over 50% in size
Summary of the method: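 HEK293 cells were seeded at 600 cells/well together with NanoLuc luciferase and cell-permeant prosubstrate, preincubated 5 h at 37 C/5% CO2, then given compound in DMSO by pintool. Luminescence from viable-cell prosubstrate reduction was read repeatedly over 40 h.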

[8] = A CellTox Green Cytotoxicity Assay to monitor cytotoxicity in HEK293 cells - 0 hour (AID 1224869); further: nearly all actives have a fitted effect of over 50% in size
Summary of the method: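 HEK293 cells, 600/well, were preincubated 5 hours and then exposed to compounds at 37 C for up to 40 hours. A cell-impermeant cyanine dye staining dead-cell DNA was read by fluorescence at 0, 8, 16, 24, 32 and 40 h time points.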

[9] = qHTS assay to identify small molecule agonists of the estrogen related receptor (ERR) signaling pathway from Tox21 library (AID 1224849; calls by dose curve; further: nearly all actives have a fitted effect of over 15% in size); conditions: ERR reporter cell line, ONE-Glo luciferase, 18 h; at 92.4 µM (top of the series) unless noted
Summary of the method: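 ERR reporter cells (NTP line) pre-incubated 6 hours at 37 C, then exposed to compounds for 18 hours at 37 C. ONE-Glo luciferase luminescence was read after 30 minutes at room temperature.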

[10] = qHTS assay to identify small molecule antagonists of the estrogen related receptor (ERR) signaling pathway from Tox21 library (AID 1224848); further: nearly all actives have a fitted effect of over 50% in size
Summary of the method: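 Reading was by luminescence 30 min after ONE-Glo addition. Before that, ERR cells at 2,000 per well had rested 6 h at 37 C/5% CO2 and then received pin-tooled compounds in DMSO for 18 h at 37 C.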
On the % scale 0 is the no-effect control and ±100 the full control effect.

Chain of Thyrotropin receptor (Homo sapiens) (P16473 whole entry, looked up): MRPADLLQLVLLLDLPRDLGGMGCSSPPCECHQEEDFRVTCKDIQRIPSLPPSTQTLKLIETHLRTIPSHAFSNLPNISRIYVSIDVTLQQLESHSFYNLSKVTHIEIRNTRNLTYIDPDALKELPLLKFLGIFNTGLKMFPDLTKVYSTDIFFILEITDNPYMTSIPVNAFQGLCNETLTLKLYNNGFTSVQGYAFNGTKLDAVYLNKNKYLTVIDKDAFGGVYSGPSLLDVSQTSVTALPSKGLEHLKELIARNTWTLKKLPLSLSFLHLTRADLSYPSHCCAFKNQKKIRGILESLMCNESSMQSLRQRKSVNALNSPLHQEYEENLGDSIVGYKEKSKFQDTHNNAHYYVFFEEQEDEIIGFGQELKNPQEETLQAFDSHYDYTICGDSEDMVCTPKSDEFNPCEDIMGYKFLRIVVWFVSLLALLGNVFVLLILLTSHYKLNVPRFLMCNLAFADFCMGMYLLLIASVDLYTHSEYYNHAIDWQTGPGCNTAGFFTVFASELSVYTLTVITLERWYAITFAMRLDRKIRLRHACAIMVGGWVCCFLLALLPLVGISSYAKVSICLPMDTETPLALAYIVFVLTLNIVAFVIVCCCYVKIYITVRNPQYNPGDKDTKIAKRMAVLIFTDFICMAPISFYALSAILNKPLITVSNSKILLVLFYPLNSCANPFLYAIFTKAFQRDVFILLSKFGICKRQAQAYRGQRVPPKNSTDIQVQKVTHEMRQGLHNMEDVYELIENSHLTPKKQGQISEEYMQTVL

C=CCSCC1Nc2cc(Cl)c(S(N)(=O)=O)cc2S(=O)(=O)N1 (stereo not drawn)
inactive: outcome [1] | Potency [2] | outcome [3] | outcome [4] | Potency [5] | outcome [6] | Potency [7] | Potency [8]

CC(C)(C)N(CCO)CCO
inactive: outcome [1] | Potency [2] | outcome [3] | outcome [4] | Potency [5] | outcome [6] | Potency [7] | Potency [8]

O=C(O)C1CCC1
inactive: outcome [1] | Potency [2] | outcome [3] | outcome [4] | Potency [5] | outcome [6] | Potency [7]

C=C(C)[C@@H]1CCC2=CC(=O)C[C@@H](C)[C@]2(C)C1
inactive: outcome [1] | Potency [2] | outcome [3] | outcome [4] | activity change, positive = activation [9] -3.73% | outcome [6] | Potency [7] | Potency [8]

OCCN1C[C@H](O)[C@@H](O)[C@H](O)[C@H]1CO
inactive: outcome [1] | Potency [2] | outcome [3] | outcome [4] | outcome [6] | Potency [7] | Potency [8]

CC(C)CCCC(C)NCCC(C)C (stereo not drawn)
inactive: outcome [1] | Potency [2] | outcome [4] | Potency [5] | Potency [10] | activity change, positive = activation [9] 1.21% [at 42.5 µM] | outcome [6] | Potency [7] | Potency [8]

O=C(O)c1ccccc1S
inactive: outcome [1] | Potency [2] | outcome [3] | Potency [5] | outcome [6] | Potency [7] | Potency [8]

C[C@H](O)C(=O)Nc1c(I)c(C(=O)NC(CO)CO)c(I)c(C(=O)NC(CO)CO)c1I
inactive: outcome [1] | Potency [2] | outcome [3] | Potency [5] | outcome [6] | Potency [7] | Potency [8]

c1ccc2cnncc2c1
inactive: outcome [1] | Potency [2] | outcome [4] | Potency [5] | Potency [10] | activity change, positive = activation [9] -2.66% | outcome [6] | Potency [8]

C#CC(O)CCCCC (stereo not drawn)
inactive: outcome [1] | Potency [2] | outcome [3] | outcome [4] | outcome [6] | Potency [7]

NS(=O)(=O)c1cc(C2(O)NC(=O)c3ccccc32)ccc1Cl (stereo not drawn)
inactive: outcome [1] | Potency [2] | outcome [3] | Potency [5] | outcome [6] | Potency [7] | Potency [8]

NS(=O)(=O)c1cc2c(cc1C(F)(F)F)NC(Cc1ccccc1)NS2(=O)=O (stereo not drawn)
inactive: outcome [1] | Potency [2] | outcome [3] | Potency [5] | outcome [6] | Potency [7] | Potency [8]

NC(=S)Nc1cccc2ccccc12
inactive: activation [1] 1.3% [at 8.39 µM] | activity change, negative = cytotoxicity [2] -3.12% [at 6.97 µM] | activation (H2AX phosphorylation) [3] 4.19% [at 14 µM] | activation [4] 1.15% [at 7.01 µM] | activity change, negative = cytotoxicity [6] 1.73% [at 6.97 µM] | activity change, negative = cytotoxic [7] 15.6% [at 6.97 µM] | cytotoxicity [8] 0.823% [at 6.97 µM]

CN(C)CCn1nnnc1SCC1=C(C(=O)O)N2C(=O)[C@@H](NC(=O)Cc3csc(N)n3)[C@H]2SC1
inactive: outcome [1] | Potency [2] | outcome [3] | Potency [5] | outcome [6] | Potency [7] | Potency [8]

CCCCCCCCN(C)CCCCCCCC
inactive: outcome [1] | Potency [2] | outcome [3] | outcome [4] | activity change, positive = activation [9] 18.3% | outcome [6] | Potency [7] | Potency [8]

CC/C=C\C#N
inactive: outcome [1] | Potency [2] | outcome [3] | outcome [4] | outcome [6] | Potency [7] | Potency [8]

FC(F)(F)C(F)(F)C(F)(F)C(F)(F)C(F)(F)C(F)(F)C(F)(F)C(F)(F)C(F)(F)C(F)(F)F
inactive: activation [1] 1.03% [at 8.39 µM] | activity change, negative = cytotoxicity [2] -0.544% [at 6.97 µM] | activation (H2AX phosphorylation) [3] -0.945% [at 14 µM] | activation [4] -1.11% [at 7.01 µM] | activity change, negative = cytotoxicity [6] -0.167% [at 6.97 µM] | activity change, negative = cytotoxic [7] -3.25% [at 6.97 µM] | cytotoxicity [8] -6.11% [at 6.97 µM]

NCC[C@H](O)C(=O)N[C@@H]1C[C@H](N)[C@@H](O[C@H]2O[C@H](CN)[C@@H](O)[C@H](O)[C@H]2O)[C@H](O)[C@H]1O[C@H]1O[C@H](CO)[C@@H](O)[C@H](N)[C@H]1O
inactive: activation [1] -3.02% [at 0.349 µM] | activity change, negative = cytotoxicity [2] 3.37% [at 0.29 µM] | activation (H2AX phosphorylation) [3] 0.216% [at 0.582 µM] | activity change, negative = cytotoxicity [5] 2.46% [at 0.582 µM] | activity change, negative = cytotoxicity [6] 1.55% [at 0.29 µM] | activity change, negative = cytotoxic [7] 4.99% [at 0.29 µM] | cytotoxicity [8] -5.15% [at 0.29 µM]

CCCOc1ccccc1-c1nc2n[nH]nc2c(=O)[nH]1
inactive: outcome [1] | Potency [2] | outcome [3] | Potency [5] | outcome [6] | Potency [8]

CCN(CC)S(=O)(=O)c1ccc(C(=O)O)cc1
inactive: outcome [1] | Potency [2] | outcome [3] | outcome [4] | outcome [6] | Potency [8]

N#CC1(O)CCCCC1
inactive: outcome [1] | Potency [2] | outcome [4] | Potency [5] | Potency [10] | activity change, positive = activation [9] 7.59% | outcome [6] | Potency [7] | Potency [8]

CCC(C(=O)NC(N)=O)c1ccccc1 (stereo not drawn)
inactive: outcome [1] | Potency [2] | outcome [4] | Potency [5] | activity change, positive = activation [9] -3.04% | outcome [6] | Potency [7] | Potency [8]

CC(C)(O)Cc1ccccc1
inactive: outcome [1] | Potency [2] | outcome [4] | Potency [5] | activity change, positive = activation [9] -2.35% | outcome [6] | Potency [8]

CSc1ccc(C=O)cc1
inactive: outcome [1] | Potency [2] | outcome [3] | Potency [5] | outcome [6] | Potency [7] | Potency [8]

O=C(O)c1ccc[n+]([O-])c1
inactive: outcome [1] | Potency [2] | outcome [3] | outcome [4] | outcome [6] | Potency [7] | Potency [8]

C=C(C)C(=O)OCCCCCCCCCCCCCCCCCC
inactive: activation [1] -1.44% [at 19 µM] | activity change, negative = cytotoxicity [2] 5.2% [at 15.8 µM] | activation (H2AX phosphorylation) [3] 0.951% [at 31.6 µM] | activation [4] -0.144% [at 15.8 µM] | activity change, negative = cytotoxicity [6] 4.54% [at 15.8 µM] | activity change, negative = cytotoxic [7] 4.26% [at 15.8 µM] | cytotoxicity [8] 2.77% [at 15.8 µM]

CC(C)CCCCCCN
inactive: outcome [1] | Potency [2] | outcome [3] | outcome [4] | outcome [6] | Potency [7] | Potency [8]

COc1cccc(OC)c1
inactive: outcome [1] | Potency [2] | outcome [3] | outcome [4] | outcome [6] | Potency [7] | Potency [8]
